Assay outcomes as filed in PubChem.
Only some compounds are listed: those with a hit (about 3.2% of all), similar ones and a draw of the others.
PGC1a acetyl inh – inhibitors of PGC1a acetylation signal, primary screen, cell-based, U2OS, AlphaScreen, inhibitor mode; AlphaScreen anti-acetyl-lysine; with virally co-expressed GCN5 acetyltransferase; inhibition, % at 15.6 µM; 350,000 tested, 0.17% active; AID 651687, 2012;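 active means every replicate shows inhibition of at least 40%; inconclusive means mean inhibition at least 40% but some replicate below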
ERAP1 HTS inh – human ERAP1 aminopeptidase inhibitors, primary screen, biochemical, single point, plate reader; Endoplasmic reticulum aminopeptidase 1 (Homo sapiens), Q9NZ08; recombinant ERAP1, Leu-AMC fluorescence, 60 min; inhibition, % at 10.7 µM; 340,000 tested, 0.15% active;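 active means mean replicate inhibition of at least 30%, or all replicates individually reaching that 30% level; inactive means mean below 30% and not every replicate reaching it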
CaV13 FRET inh – Primary screen for inhibitors of IQ motif and Ca2+-dependent inactivation inhibitor domain binding in CACNA1D, Förster resonance energy transfer in living cells, …; HEK cells, CFP/YFP FRET ICDI-IQ, plate reader, 10 min; percent FRET-ratio fall versus neutral wells; inhibition, % at 12.3 µM; 340,000 tested, 0.098% active;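 active means mean replicate inhibition of at least 30% and at least 1% of replicates passing that level; inconclusive means only one of the two criteria is met; inactive means neither criterion is met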
rRNA inh HTS – reduced GFP signal of wild-type E. coli, primary screen, bacterial rRNA inhibitor project, GFP/RFP fluorescence, OD600, single point. GFP signal change (wild-type ribosome), % (test concentration not listed). 350,000 tested, 1.6% active. AID 720706, 2013. E. coli WT GFP vs humanized-ribosome RFP mutants, 24 h; stronger effect = lower value; DMSO median 0, no signal -100;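 active means significant combined selectivity score with lowered wild-type GFP, culture density cut under 30%, mutant RFP and density less affected; inactive means any of these conditions unmet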
DENV2 CPE rescue – inhibitors of DENV2 cytopathic effect, primary screen, cell-based, plate reader, single concentration | AID 651640, 2012 | DENV2-infected cells, cytopathic effect rescue | 350,000 tested, 1.7% active | CPE inhibition, % at 9.99 µM; in the data active means CPE inhibition above about 20%, passing the limit was not always enough; inconclusive means no clear call, values can overlap the other calls; tested in BHK-21 cells
INS-1E GSIS act – GLuc luminescence reporter in INS-1E cells, primary screen for activators of glucose-dependent secretion of insulin. INS-1E GLuc reporter insulin secretion, 2-3 h. activation, % at 16.6 µM. 370,000 tested, 0.61% active;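 active means lowest replicate activation of at least 40%, so every replicate reaches that level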
A number is an active result.

Results for O=C(C[C@@H]1CC[C@@H]2[C@H](COC[C@@H](O)CN2CCC(F)(F)F)O1)N1CCC(Cc2ccccc2)CC1 ?
PGC1a acetyl inh: inactive; ERAP1 HTS inh: inactive; rRNA inh HTS: inactive; DENV2 CPE rescue: inactive; INS-1E GSIS act: inactive

What do the screens show for `CO[C@H]1CN(C)C(=O)c2cc(NS(=O)(=O)c3ccc(C)cc3)ccc2OC[C@@H](C)NC[C@H]1C`?
PGC1a acetyl inh: inactive; ERAP1 HTS inh: inactive; rRNA inh HTS: inactive; DENV2 CPE rescue: inactive; INS-1E GSIS act: inactive

What do the screens show for `C[C@H]1CN([C@@H](C)CO)S(=O)(=O)c2ccc(-c3cccc(F)c3)cc2O[C@H]1CN(C)S(=O)(=O)c1ccccc1`?
PGC1a acetyl inh: inactive; ERAP1 HTS inh: inactive; rRNA inh HTS: inactive; DENV2 CPE rescue: inactive; INS-1E GSIS act: inactive

What do the screens show for `C[C@@H]1CN([C@H](C)CO)S(=O)(=O)c2ccc(-c3ccc(C(=O)N(C)C)cc3)cc2O[C@@H]1CN(C)Cc1ccc2c(c1)OCO2`?
PGC1a acetyl inh: inactive; ERAP1 HTS inh: inactive; rRNA inh HTS: inactive; DENV2 CPE rescue: inactive; INS-1E GSIS act: inactive

How did COCC1CCCCN1C(=O)c1cc(COc2ccc3ncccc3c2)on1 (stereo not drawn) do in these assays?
ERAP1 HTS inh: inactive; CaV13 FRET inh: inactive; rRNA inh HTS: inactive; DENV2 CPE rescue: inactive; INS-1E GSIS act: inactive

How did O=C(/C=C/c1ccc(F)cc1)NNC(=O)CCN1CCN(Cc2ccccc2)CC1 do in these assays?
PGC1a acetyl inh: 51.8; ERAP1 HTS inh: inactive; CaV13 FRET inh: inactive; rRNA inh HTS: inactive; DENV2 CPE rescue: inactive; INS-1E GSIS act: inactive

How did Cc1ccc(CCNS(=O)(=O)c2ccc3c(c2)NC(=O)CCS3)cc1 do in these assays?
PGC1a acetyl inh: inactive; ERAP1 HTS inh: inactive; CaV13 FRET inh: inactive; rRNA inh HTS: inactive; DENV2 CPE rescue: inactive; INS-1E GSIS act: inactive

How did C/C=C/c1ccc([C@H]2[C@@H](C#N)N(c3nc(CC)cs3)[C@@H]2CO)cc1 do in these assays?
PGC1a acetyl inh: inactive; ERAP1 HTS inh: inactive; rRNA inh HTS: inactive; INS-1E GSIS act: inactive

Results for Cc1ccc(S(=O)(=O)Nc2ccccc2CNc2ccccn2)cc1 ?
ERAP1 HTS inh: inactive; CaV13 FRET inh: inactive; rRNA inh HTS: -28; DENV2 CPE rescue: inactive; INS-1E GSIS act: inactive

What do the screens show for `NS(=O)(=O)c1ccc(Sc2nc3ccccc3s2)c([N+](=O)[O-])c1`?
PGC1a acetyl inh: inactive; CaV13 FRET inh: inactive; rRNA inh HTS: -25; DENV2 CPE rescue: inactive

Results for C[C@@H]1CN([C@@H](C)CO)C(=O)c2cc(N(C)C)ccc2O[C@H]1CN(C)C(=O)Nc1ccc(F)cc1 ?
PGC1a acetyl inh: inactive; ERAP1 HTS inh: inactive; rRNA inh HTS: inactive; DENV2 CPE rescue: 35.0; INS-1E GSIS act: inactive

What do the screens show for `CCOC(=O)c1c(CN2CCN(C)CC2)n(-c2ccccc2)c2cc(Br)c(O)cc12`?
PGC1a acetyl inh: inactive; ERAP1 HTS inh: inactive; CaV13 FRET inh: inactive; rRNA inh HTS: inactive; DENV2 CPE rescue: inactive; INS-1E GSIS act: inactive

How did C[C@H](CO)N1C[C@H](C)[C@@H](CN(C)C(=O)Nc2ccc(C(F)(F)F)cc2)OCCCC[C@H](C)Oc2ccc(NC(=O)NC3CCCCC3)cc2C1=O do in these assays?
PGC1a acetyl inh: inactive; ERAP1 HTS inh: inactive; DENV2 CPE rescue: inactive; INS-1E GSIS act: inactive

How did CCCNC(=O)N1[C@H](C#N)[C@H](c2ccc(-c3cccc(OC)c3)cc2)[C@H]1CO do in these assays?
PGC1a acetyl inh: inactive; ERAP1 HTS inh: inactive; rRNA inh HTS: inactive; DENV2 CPE rescue: 58; INS-1E GSIS act: inactive

What do the screens show for `CC(C)NC(=O)N(C)C[C@H]1Oc2ccc(NC(=O)CCN3CCOCC3)cc2CC(=O)N([C@@H](C)CO)C[C@@H]1C`?
PGC1a acetyl inh: inactive; ERAP1 HTS inh: inactive; rRNA inh HTS: inactive; DENV2 CPE rescue: inactive; INS-1E GSIS act: inactive

What do the screens show for `Cc1ccc(-n2nc(C)c(Sc3ccccc3[N+](=O)[O-])c2N)cc1`?
ERAP1 HTS inh: inactive; CaV13 FRET inh: inactive; rRNA inh HTS: -42; DENV2 CPE rescue: inactive; INS-1E GSIS act: inactive
